# Laboratory results reported in the supplement of paper PMC11001985.
# A number with no mark means an inactive call.
# Compound: C#CCNC(=O)CCSSCCC(=O)NCCc1ccc(C=O)c(C=O)c1
# Experiment: lysine labeling ratio R10:1 (500 µM / 50 µM probe), SILAC-ABPP in living cells; higher = lower intrinsic lysine reactivity toward the probe, active = 2 or less
# Conditions: HeLa; probe concentrations 500 vs 50 µM
# Outline: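 Measurements came from LC-MS/MS on a TIMS-TOF Pro of mixed SILAC light and heavy HeLa lysates after click to biotin-azide, trypsin digestion, neutravidin capture, DTT release and alkylation. Before lysis, the living cells sat in PBS at room temperature with 50 µM or 500 µM of an alkyne-tagged, disulfide-linked lysine probe, and labels were swapped forward and reverse. R per lysine is the median across both swap directions of the filtered median high-probe/low-probe MS1 peptide ratio. The cap is 20.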
# UniProt P08581, sequence (P08581 whole entry): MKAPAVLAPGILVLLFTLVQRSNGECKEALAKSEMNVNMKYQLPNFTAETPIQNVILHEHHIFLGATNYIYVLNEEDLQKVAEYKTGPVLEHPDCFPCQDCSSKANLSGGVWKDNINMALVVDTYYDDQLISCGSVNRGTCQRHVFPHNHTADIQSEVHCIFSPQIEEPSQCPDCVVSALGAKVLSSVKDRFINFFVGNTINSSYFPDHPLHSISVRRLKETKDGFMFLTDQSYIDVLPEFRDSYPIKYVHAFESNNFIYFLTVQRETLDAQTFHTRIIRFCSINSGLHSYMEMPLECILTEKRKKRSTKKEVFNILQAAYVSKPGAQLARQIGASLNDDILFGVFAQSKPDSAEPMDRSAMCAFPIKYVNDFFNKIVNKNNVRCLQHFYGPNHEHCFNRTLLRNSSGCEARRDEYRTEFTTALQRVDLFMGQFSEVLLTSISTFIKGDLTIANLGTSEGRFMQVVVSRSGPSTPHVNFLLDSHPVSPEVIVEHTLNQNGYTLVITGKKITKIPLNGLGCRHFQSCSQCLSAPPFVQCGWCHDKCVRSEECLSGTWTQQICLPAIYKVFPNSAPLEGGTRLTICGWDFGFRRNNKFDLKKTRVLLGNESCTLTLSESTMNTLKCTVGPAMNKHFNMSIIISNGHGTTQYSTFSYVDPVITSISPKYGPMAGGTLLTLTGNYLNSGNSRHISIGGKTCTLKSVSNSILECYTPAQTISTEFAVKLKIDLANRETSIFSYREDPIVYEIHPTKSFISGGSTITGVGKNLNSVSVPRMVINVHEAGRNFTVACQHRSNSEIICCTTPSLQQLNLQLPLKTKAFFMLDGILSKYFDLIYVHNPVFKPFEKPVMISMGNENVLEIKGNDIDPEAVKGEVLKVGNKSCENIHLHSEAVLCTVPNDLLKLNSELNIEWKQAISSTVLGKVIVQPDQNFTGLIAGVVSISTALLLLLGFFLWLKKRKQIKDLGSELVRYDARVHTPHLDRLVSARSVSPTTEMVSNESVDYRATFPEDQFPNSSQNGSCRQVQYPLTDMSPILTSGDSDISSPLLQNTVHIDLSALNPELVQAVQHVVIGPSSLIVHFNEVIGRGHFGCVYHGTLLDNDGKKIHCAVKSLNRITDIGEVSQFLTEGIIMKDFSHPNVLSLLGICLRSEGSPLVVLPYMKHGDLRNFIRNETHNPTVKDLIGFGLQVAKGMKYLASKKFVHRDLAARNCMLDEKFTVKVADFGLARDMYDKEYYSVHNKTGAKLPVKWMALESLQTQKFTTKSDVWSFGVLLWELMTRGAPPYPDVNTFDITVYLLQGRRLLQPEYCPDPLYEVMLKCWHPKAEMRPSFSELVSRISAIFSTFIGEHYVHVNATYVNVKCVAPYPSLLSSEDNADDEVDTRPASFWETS
# UniProt P22413, sequence (P22413 whole entry): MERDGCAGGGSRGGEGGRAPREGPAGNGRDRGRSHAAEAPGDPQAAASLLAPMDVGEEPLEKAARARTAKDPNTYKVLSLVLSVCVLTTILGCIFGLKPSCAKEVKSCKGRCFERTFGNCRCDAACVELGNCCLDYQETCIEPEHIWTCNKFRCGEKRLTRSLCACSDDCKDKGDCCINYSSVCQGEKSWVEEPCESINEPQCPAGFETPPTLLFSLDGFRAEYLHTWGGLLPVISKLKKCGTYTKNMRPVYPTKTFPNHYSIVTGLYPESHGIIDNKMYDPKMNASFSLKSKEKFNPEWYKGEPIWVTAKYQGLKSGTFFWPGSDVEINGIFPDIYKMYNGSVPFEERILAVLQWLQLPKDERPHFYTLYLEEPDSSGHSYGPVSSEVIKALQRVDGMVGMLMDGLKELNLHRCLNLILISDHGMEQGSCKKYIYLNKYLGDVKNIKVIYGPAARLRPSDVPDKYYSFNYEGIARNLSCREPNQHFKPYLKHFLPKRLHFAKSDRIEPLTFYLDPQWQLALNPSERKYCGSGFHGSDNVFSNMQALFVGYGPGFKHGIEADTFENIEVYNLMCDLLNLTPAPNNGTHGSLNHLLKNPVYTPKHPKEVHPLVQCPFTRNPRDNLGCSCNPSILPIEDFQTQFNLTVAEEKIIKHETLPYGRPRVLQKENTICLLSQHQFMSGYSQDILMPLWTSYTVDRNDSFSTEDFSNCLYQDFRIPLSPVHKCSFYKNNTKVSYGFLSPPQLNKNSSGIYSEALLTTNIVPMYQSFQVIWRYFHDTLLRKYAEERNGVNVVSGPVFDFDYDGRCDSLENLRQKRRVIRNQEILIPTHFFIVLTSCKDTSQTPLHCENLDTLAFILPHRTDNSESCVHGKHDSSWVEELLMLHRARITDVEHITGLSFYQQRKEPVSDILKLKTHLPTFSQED
# UniProt P15311, sequence (P15311 whole entry): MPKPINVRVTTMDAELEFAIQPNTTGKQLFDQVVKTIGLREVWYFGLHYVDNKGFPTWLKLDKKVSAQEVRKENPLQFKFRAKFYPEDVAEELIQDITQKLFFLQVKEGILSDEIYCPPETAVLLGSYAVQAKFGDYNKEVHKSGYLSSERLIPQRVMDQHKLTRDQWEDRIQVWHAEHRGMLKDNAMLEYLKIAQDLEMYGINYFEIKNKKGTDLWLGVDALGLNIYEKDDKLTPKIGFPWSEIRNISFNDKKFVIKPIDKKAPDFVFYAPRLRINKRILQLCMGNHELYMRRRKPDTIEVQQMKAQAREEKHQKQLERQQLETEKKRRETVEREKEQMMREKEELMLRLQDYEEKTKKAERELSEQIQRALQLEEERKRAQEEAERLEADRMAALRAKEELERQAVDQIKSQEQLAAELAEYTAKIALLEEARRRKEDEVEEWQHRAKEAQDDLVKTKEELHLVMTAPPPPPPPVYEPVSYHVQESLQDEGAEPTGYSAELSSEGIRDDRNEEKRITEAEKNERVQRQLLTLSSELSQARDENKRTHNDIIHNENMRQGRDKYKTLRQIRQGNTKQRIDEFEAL
# UniProt P50991, sequence (P50991 whole entry): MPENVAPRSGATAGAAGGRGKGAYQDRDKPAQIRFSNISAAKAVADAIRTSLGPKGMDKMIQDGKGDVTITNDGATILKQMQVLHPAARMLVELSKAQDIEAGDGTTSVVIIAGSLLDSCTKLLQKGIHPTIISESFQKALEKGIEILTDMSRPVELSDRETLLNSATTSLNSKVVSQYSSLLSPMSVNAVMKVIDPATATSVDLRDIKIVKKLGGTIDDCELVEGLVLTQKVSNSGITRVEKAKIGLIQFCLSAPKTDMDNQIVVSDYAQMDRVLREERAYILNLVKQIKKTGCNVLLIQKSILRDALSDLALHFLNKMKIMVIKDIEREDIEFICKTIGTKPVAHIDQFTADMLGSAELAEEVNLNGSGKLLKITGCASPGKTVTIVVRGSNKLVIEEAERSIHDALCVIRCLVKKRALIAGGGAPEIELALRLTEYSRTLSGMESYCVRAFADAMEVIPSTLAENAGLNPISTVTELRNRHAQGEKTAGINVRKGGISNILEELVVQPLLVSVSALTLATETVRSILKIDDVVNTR
# UniProt Q99805, sequence (Q99805 whole entry): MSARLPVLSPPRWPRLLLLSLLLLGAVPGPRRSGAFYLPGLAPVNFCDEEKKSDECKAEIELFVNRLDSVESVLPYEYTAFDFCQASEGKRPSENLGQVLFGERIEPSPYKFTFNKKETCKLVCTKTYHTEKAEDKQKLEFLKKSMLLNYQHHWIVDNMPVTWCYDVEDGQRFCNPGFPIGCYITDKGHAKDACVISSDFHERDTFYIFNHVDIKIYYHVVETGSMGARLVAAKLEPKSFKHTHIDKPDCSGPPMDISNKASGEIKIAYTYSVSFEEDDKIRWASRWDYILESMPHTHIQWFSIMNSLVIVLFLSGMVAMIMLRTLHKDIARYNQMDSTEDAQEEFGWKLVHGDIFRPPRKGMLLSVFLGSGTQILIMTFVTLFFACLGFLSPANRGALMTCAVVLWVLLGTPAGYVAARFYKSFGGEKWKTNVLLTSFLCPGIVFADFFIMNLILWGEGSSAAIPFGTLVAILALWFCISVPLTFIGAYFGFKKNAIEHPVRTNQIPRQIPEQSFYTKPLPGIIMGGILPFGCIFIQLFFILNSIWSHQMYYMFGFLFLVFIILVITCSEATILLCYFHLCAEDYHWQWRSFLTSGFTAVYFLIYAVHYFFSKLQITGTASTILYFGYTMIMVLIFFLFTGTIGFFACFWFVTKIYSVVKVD
# UniProt Q9HB71, sequence (Q9HB71 whole entry): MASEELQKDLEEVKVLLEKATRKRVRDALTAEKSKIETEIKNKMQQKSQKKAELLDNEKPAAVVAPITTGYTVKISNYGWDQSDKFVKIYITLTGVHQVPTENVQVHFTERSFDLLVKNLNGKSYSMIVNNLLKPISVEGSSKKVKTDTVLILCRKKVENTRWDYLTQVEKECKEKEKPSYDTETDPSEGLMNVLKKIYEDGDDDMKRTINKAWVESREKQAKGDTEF
# UniProt P02533, sequence (P02533 whole entry): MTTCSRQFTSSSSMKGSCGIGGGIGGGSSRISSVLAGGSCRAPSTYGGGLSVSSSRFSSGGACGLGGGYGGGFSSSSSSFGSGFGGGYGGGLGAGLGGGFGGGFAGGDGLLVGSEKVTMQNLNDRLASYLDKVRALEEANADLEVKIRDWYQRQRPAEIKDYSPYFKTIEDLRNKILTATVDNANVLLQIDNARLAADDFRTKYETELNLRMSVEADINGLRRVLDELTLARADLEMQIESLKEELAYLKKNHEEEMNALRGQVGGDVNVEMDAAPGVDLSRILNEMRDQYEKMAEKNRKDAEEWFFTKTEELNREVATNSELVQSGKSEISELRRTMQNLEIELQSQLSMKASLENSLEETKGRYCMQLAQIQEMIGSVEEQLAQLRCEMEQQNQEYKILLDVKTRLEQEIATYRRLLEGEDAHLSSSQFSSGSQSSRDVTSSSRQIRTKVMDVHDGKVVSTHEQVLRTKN
# UniProt P34741, sequence (P34741 whole entry): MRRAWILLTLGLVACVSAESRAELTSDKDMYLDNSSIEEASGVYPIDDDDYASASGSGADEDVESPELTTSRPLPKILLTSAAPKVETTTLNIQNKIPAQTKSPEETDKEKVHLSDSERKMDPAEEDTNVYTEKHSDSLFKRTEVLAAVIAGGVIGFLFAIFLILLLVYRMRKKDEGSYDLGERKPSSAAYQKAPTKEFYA
row,Target,lysine labeling ratio R10:1
1,HSP90B1 (lysine site: K97) (UniProt P14625),5.42
2,RARS (lysine site: K471) (UniProt P54136),2.85
3,PDCD6IP (lysine site: K640) (UniProt Q8WUM4),0.892 (active)
4,HSPA9 (lysine site: K300) (UniProt P38646),2.25
5,PLS3 (lysine site: K91) (UniProt P13797),2.1
6,TMEM109 (lysine site: K215) (UniProt Q9BVC6),3.67
7,MSN (lysine site: K388) (UniProt P26038),1.79 (active)
8,CACNA2D1 (lysine site: K577) (UniProt P54289),4.82
9,ECE1 (lysine site: K197) (UniProt P42892),2.89
10,UniProt P22413 (lysine site: K465),1.52 (active)
11,MCAM (lysine site: K236) (UniProt P43121),6.1
12,SDC4 (lysine site: K114) (UniProt P31431),3.81
13,PLXNB2 (lysine site: K1159) (UniProt O15031),1.75 (active)
14,DISP1 (lysine site: K369) (UniProt Q96F81),1.37 (active)
15,APP (lysine site: K522) (UniProt P05067),5.65
16,CACYBP (lysine site: K19) (UniProt Q9HB71),7.06
17,CCT4 (lysine site: K395) (UniProt P50991),3.34
18,SDC2 (lysine site: K141) (UniProt P34741),1.35 (active)
19,TST (lysine site: K24) (UniProt Q16762),2.33
20,MYH9 (lysine site: K1459) (UniProt P35579),1.3 (active)

row,Target,lysine labeling ratio R10:1
1,HSPG2 (lysine site: K3155) (UniProt P98160),1.37 (active)
2,CLPTM1 (lysine site: K224) (UniProt O96005),1.69 (active)
3,UniProt Q9H336 (lysine site: K468),1.33 (active)
4,EPCAM (lysine site: K129) (UniProt P16422),6.18
5,UniProt P05186 (lysine site: K241),3.23
6,KRAS (lysine site: K128) (UniProt P01116),1.02 (active)
7,FN1 (lysine site: K116) (UniProt P02751),5.35
8,UniProt P48060 (lysine site: K200),3.31
9,TM9SF2 (lysine site: K328) (UniProt Q99805),0.928 (active)
10,MET (lysine site: K725) (UniProt P08581),0.656 (active)
11,SPTAN1 (lysine site: K229) (UniProt Q13813),3.87
12,LAMP1 (lysine site: K337) (UniProt P11279),6.57
13,SUB1 (lysine site: K39) (UniProt P53999),1.42 (active)
14,UniProt P02533 (lysine site: K405),7.37
15,UniProt Q92729 (lysine site: K440),1.22 (active)
16,RAB8A (lysine site: K197) (UniProt P61006),2.44
17,EZR (lysine site: K523) (UniProt P15311),1.87 (active)
18,ZMPSTE24 (lysine site: K259) (UniProt O75844),2.08
19,UniProt P21589 (lysine site: K326),1.17 (active)
20,ROBO1 (lysine site: K282) (UniProt Q9Y6N7),2.01
